From ChEMBL document CHEMBL4513216, “Probing the Open Global Health Chemical Diversity Library for Multistage-Active Starting Points for Next-Generation Antimalarials” (ACS Infect Dis, 2020)
Hit rate of the full screen: of about 68,000 compounds, about 2,700 (4%) showed an effect of 50% or more. The entries come from a sample that favours strong results as a whole.

test system: Plasmodium berghei; assay: Screen against P. berghei liver stage (PbLuc), transformed with Luciferase, at 2uM; type: functional, HepG2; details: tested at 2 uM

Row | SMILES | INHIBITION [%]
1 | CC(OCC1CC1)C(=O)N1CCCN(c2nc3ccccc3[nH]2)CC1 (centres undefined) | -38.2
2 | Cc1cnc(CNc2ncc(C)c(-c3cnn(C)c3)n2)cn1 | -20.35
3 | CCS(=O)(=O)N1C[C@H](c2nc(C)no2)C[C@H]2OCC[C@H]21 | 63.23
4 | O=C(c1cccnc1O)N1CCN(Cc2ccccc2F)CC1 | -24.15
5 | COCc1cc(CC2(NCc3ccccc3Cl)COC2)no1 | 27.54
6 | Cc1nc(C)n(CC(=O)N2CCc3ncc(Cl)cc3C2)n1 | 44.9
7 | Cn1c(C2CCCN2C(=O)CN2CSCC2=O)nc2ccccc21 (centres undefined) | -73.81
8 | CS(=O)(=O)NCc1ncn2c1CN(CCN1CCCC1)CCC2 | 10.64
9 | CCn1c(C)nnc1CN(C)C1CCN(CCn2cccn2)C1 (centres undefined) | -53.72
10 | CCc1noc(CS(=O)(=O)c2cccc(OC)c2)n1 | 38.33
11 | COC(=O)CC(NC(=O)c1ccc(OC)cc1OC)c1cccs1 (centres undefined) | 27.47
12 | COc1ccc(C)cc1CN1CCCC1c1noc(C2CC2)n1 (centres undefined) | -14.17
13 | O=C(O)[C@]12CCCN(Cc3ccsc3)C[C@H]1CN(c1ccccn1)C2 | 27.73
14 | Cc1cc(N2CCCCC2)c(C#N)c(C)n1 | 54.44
15 | Cn1ncc(C(=O)O)c1C(=O)Nc1nc2ccc(Br)cc2s1 | 3.27
16 | CNS(=O)(=O)c1ccc(C(=O)NCc2ccnc(OC)c2)cc1 | 27.44
17 | CCOc1ncccc1CNCc1c(C)nn(C)c1N(C)C | 47.87
18 | CCOc1cccc2c1OCC(=O)N(c1ccc(N(C)C)cc1)C2 | 43.74
19 | Cc1nc2ncc3c(=O)n(C)ccc3n2n1 | -42.16
20 | CNS(=O)(=O)c1ccc(CN2CCN3CCNC(=O)C3C2)cc1 (centres undefined) | -43.5
21 | Cc1csc(CN(C)C(=O)Nc2cc(F)cc(N3CCCC3)c2)n1 | 0.12
22 | c1cncc(CNc2ccccc2-c2nn[nH]n2)c1 | 27
23 | CN1CCCN(C(=O)NCCNc2cnccn2)CC1 | 12.88
24 | Cc1ccc(C(C(=O)N(C)CCc2cn[nH]c2)N(C)C)cc1 (centres undefined) | 69.67
25 | CN1CC(=O)N(c2ccsc2)CC12CCN(C(=O)c1ccccc1)C2 (centres undefined) | 37.45
26 | O=C(C1CCOCC1)N1CCN(CC2CC2)c2ncccc2C1 | 51.27
27 | CC[C@@H]1N(Cc2ccc(F)cc2)CCC[C@]12CCC(=O)N2CCOC | 1.78
28 | O=C(COc1coc(CN2CCOCC2)cc1=O)Nc1ccccc1F | 64.35
29 | O=C(Cc1ccccc1)N1CCC2(CC(=O)N(c3ccsc3)C2)C1 (centres undefined) | -54.51
